Molecules are shown by their SMILES. Several values for one entry are separate records, joined by “and”; a condition that tells them apart may be missing. Equal entries are not always repeated. Inconclusive results are not listed. Activity calls are given as the source filed them. Calls follow the shape of the full dose curve.

Among the data in PubChem BioAssay (NCATS) are activity change, negative = inhibition and max response values, retold here.

The first assay in a line: qHTS Assay for Lipid Storage Modulators (AID 1519). As to activity change, negative = inhibition: % is scaled to controls: 0 for no effect and ±100 for the full control effect. The following applies: Drosophila S3 cells, BODIPY lipid droplet/cell ratio, laser cytometry; at 57.5 µM (top of the series); cells loaded with oleic acid. A digest of the protocol:
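Cells seeded at 5,000 per well were treated with compounds over a concentration series and loaded with oleic acid (400 uM, as added). Lipid droplet fluorescence (488 nm excitation, 500-530 nm channel) was read by laser-scanning cytometry and normalized to 20 uM Triacsin C.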
A general note: Quantitative high-throughput screening tests each substance at several concentrations.
Regarding `CNC(=O)[C@H]1O[C@@H](n2cnc3c(NCc4cccc(I)c4)ncnc32)[C@H](O)[C@H]1O`, the activity change, negative = inhibition was 1.11% (inactive).

`Cc1cn([C@H]2C[C@@H](N=[N+]=[N-])[C@@H](CO)O2)c(=O)[nH]c1=O`: the activity change, negative = inhibition is 0.117% (inactive).

Regarding `N.N.N.N.N.N.N.N.N.N.N.N.N.N.O.O.[Cl-].[Cl-].[Cl-].[Cl-].[Cl-].[Cl-].[Ru].[Ru].[Ru]`, the activity change, negative = inhibition is 3.46% (inactive).

As to `CN=C(N)NCCCC(N)C(=O)O` (stereo not given), the activity change, negative = inhibition is 0.52% (inactive).

As to `COc1c2c(nc3ccccc13)OC(C(C)(O)CO)C2` (stereo not given), the activity change, negative = inhibition was 1.22% (inactive).

Regarding `CC(C)C1NC(=O)[C@H](CCCCN)NC(=O)[C@@H](Cc2c[nH]c3ccccc23)NC(=O)[C@H](Cc2ccc(O)cc2)NC(=O)[C@H](C)N(C)C(=O)[C@H](Cc2ccccc2)NC1=O` (stereo not given in full), the activity change, negative = inhibition was 0.502% (inactive).

As for `O=C(Cc1ccc(Cl)c(Cl)c1)OCCN1CCCC1`, the activity change, negative = inhibition was 1.23% (inactive).

As to `Cc1ccccc1N1CCN(S(=O)(=O)C[C@]23CCC(CC2NC(=O)[C@@H](N)CCS(C)(=O)=O)C3(C)C)CC1` (stereo not given in full), the activity change, negative = inhibition is 0.353% (inactive).

On to `NC(=O)C1=CN(C2OC(COP(=O)(O)OP(=O)(O)OC[C@H]3O[C@@H](n4cnc5c(N)ncnc54)[C@H](OP(=O)(O)O)[C@H]3O)C(O)C2O)C=CC1` (stereo not given in full), for which the activity change, negative = inhibition was -2.12% (inactive).

Take `CC(=O)[C@@]1(O)CC[C@H]2C3CCC4=CC(=O)CC[C@]4(C)C3CC[C@@]21C` (stereo not given in full): the activity change, negative = inhibition was 1.08% (inactive).

On to `OC[C@H]1O[C@@H](n2cnc3c(NCCc4ccccc4)ncnc32)[C@H](O)[C@H]1O`, for which the activity change, negative = inhibition was -0.874% (inactive).

For `NCCNC(=O)c1ccc(Cl)cc1`, the activity change, negative = inhibition was -0.17% (inactive) and -0.521% (inactive).

With `Nc1nc(Nc2ccccc2)nc2c1ncn2[C@@H]1O[C@H](CO)[C@H](O)[C@H]1O`, the activity change, negative = inhibition is -0.104% (inactive).

For the compound `O=C(O)CC[C@H](NC(=O)c1ccccc1C(=O)O)C(=O)O`, the activity change, negative = inhibition is -0.627% (inactive).

`NCC1OC(O[C@@H]2[C@H](O)[C@@H](OC3C(O)C(N)CC(N)C3OC3OC(CO)C(O)C(O)C3N)O[C@@H]2CO)C(N)C(O)C1O` (stereo not given in full): the activity change, negative = inhibition is 1.08% (inactive).

For the compound `C[C@]12CCC(=O)C=C1CC[C@@H]1C2[C@@H](O)C[C@@]2(C)[C@H]1CC[C@]2(O)C(=O)CO` (stereo not given in full), the activity change, negative = inhibition was 0.0073% (inactive) and -1.01% (inactive).

For the compound `CN1C(=O)CCC1c1cccnc1` (stereo not given), the activity change, negative = inhibition is 10.8% (inactive).

As for `CC(=O)O[C@H]1C[C@@H]2CCC3C(CC[C@@]4(C)[C@H]3C[C@H]([N+]3(C)CCCCC3)[C@@H]4OC(C)=O)[C@@]2(C)C[C@@H]1[N+]1(C)CCCCC1` (stereo not given in full), the activity change, negative = inhibition was 0.655% (inactive).

`N=C(N)SCCc1cccc(CCSC(=N)N)c1`: the activity change, negative = inhibition is 1.43% (inactive).

In the case of `Nc1nc(SCc2ccc([N+](=O)[O-])cc2)c2ncn([C@@H]3O[C@H](CO)[C@H](O)[C@H]3O)c2n1`, the activity change, negative = inhibition is -2% (inactive).

Still in this assay, the particulars now being: Drosophila S3 cells, BODIPY lipid droplet/cell ratio, laser cytometry; measured here: cell count channel max response; cells loaded with oleic acid.
For the compound `CNC(=O)[C@H]1O[C@@H](n2cnc3c(NCc4cccc(I)c4)ncnc32)[C@H](O)[C@H]1O`, the max response stood at 54.7%.

As for `Cc1cn([C@H]2C[C@@H](N=[N+]=[N-])[C@@H](CO)O2)c(=O)[nH]c1=O`, the max response is -9.17%.

`N.N.N.N.N.N.N.N.N.N.N.N.N.N.O.O.[Cl-].[Cl-].[Cl-].[Cl-].[Cl-].[Cl-].[Ru].[Ru].[Ru]`: the max response worked out at 40.4%.

As for `CN=C(N)NCCCC(N)C(=O)O` (stereo not given), the max response was -20%.

As for `COc1c2c(nc3ccccc13)OC(C(C)(O)CO)C2` (stereo not given), the max response is -18%.

Consider `CC(C)C1NC(=O)[C@H](CCCCN)NC(=O)[C@@H](Cc2c[nH]c3ccccc23)NC(=O)[C@H](Cc2ccc(O)cc2)NC(=O)[C@H](C)N(C)C(=O)[C@H](Cc2ccccc2)NC1=O` (stereo not given in full), for which the max response amounted to 25.5%.

For the compound `O=C(Cc1ccc(Cl)c(Cl)c1)OCCN1CCCC1`, the max response was -1.75%.

On to `Cc1ccccc1N1CCN(S(=O)(=O)C[C@]23CCC(CC2NC(=O)[C@@H](N)CCS(C)(=O)=O)C3(C)C)CC1` (stereo not given in full), for which the max response is -14.5%.

As to `NC(=O)C1=CN(C2OC(COP(=O)(O)OP(=O)(O)OC[C@H]3O[C@@H](n4cnc5c(N)ncnc54)[C@H](OP(=O)(O)O)[C@H]3O)C(O)C2O)C=CC1` (stereo not given in full), the max response is -24.1%.

On to `CC(=O)[C@@]1(O)CC[C@H]2C3CCC4=CC(=O)CC[C@]4(C)C3CC[C@@]21C` (stereo not given in full), for which the max response was -12.2%.

As for `OC[C@H]1O[C@@H](n2cnc3c(NCCc4ccccc4)ncnc32)[C@H](O)[C@H]1O`, the max response is -25.2%.

Turning to `NCCNC(=O)c1ccc(Cl)cc1`, the max response is 0.461% and 25.8%.

Consider `Nc1nc(Nc2ccccc2)nc2c1ncn2[C@@H]1O[C@H](CO)[C@H](O)[C@H]1O`, for which the max response is -25.4%.

Regarding `O=C(O)CC[C@H](NC(=O)c1ccccc1C(=O)O)C(=O)O`, the max response worked out at 34.2%.

With `NCC1OC(O[C@@H]2[C@H](O)[C@@H](OC3C(O)C(N)CC(N)C3OC3OC(CO)C(O)C(O)C3N)O[C@@H]2CO)C(N)C(O)C1O` (stereo not given in full), the max response was -5.44%.

For `C[C@]12CCC(=O)C=C1CC[C@@H]1C2[C@@H](O)C[C@@]2(C)[C@H]1CC[C@]2(O)C(=O)CO` (stereo not given in full), the max response was 2.28% and 8.51%.

Turning to `CN1C(=O)CCC1c1cccnc1` (stereo not given), the max response is -1.85%.

With `CC(=O)O[C@H]1C[C@@H]2CCC3C(CC[C@@]4(C)[C@H]3C[C@H]([N+]3(C)CCCCC3)[C@@H]4OC(C)=O)[C@@]2(C)C[C@@H]1[N+]1(C)CCCCC1` (stereo not given in full), the max response was -31.8%.

`N=C(N)SCCc1cccc(CCSC(=N)N)c1`: the max response was -17.4%.

Regarding `Nc1nc(SCc2ccc([N+](=O)[O-])cc2)c2ncn([C@@H]3O[C@H](CO)[C@H](O)[C@H]3O)c2n1`, the max response is -35.2%.
